Source: PubChem BioAssay
Shown are actives, neighbours in structure and some others; about 3.5% of the full set was active somewhere.
FBW7 act = activators of human E3 ligase FBW7. Q969H0. AlphaScreen FBW7–phospho-cyclin E peptide binding, activator screen. normalized activity (activation), % at 26.1 µM. hit rate 0.13% among 650,000; in the data active means normalized activity above about 1.9%;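 further: purified mutant Fbw7 with reduced substrate affinity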
TEAD-YAP block = TEAD-YAP interaction inhibition | HEK-TIYL cells, TEAD-Gal4/YAP UAS-luciferase luminescence | inhibition, % at 9.12 µM | hit rate 1.4% among 640,000; in the data active means inhibition above about 32%
GPR151 activ = activators of human GPR151 | Q8TDV0 | activation, % at 11.2 µM | hit rate 1% among 650,000 | PathHunter beta-arrestin GPR151 cells, luminescence | AID 1508602; in the data active means activation above about 4.9%
MITF primary = human MITF inhibition, primary screen | O75030 | inhibition, % at 2.6 µM | AID 1259374 | hit rate 0.91% among 650,000 | AlphaScreen MITF homodimerization, bead proximity signal; in the data active means inhibition above about 50%
Target sequence (O75030 whole entry, looked up): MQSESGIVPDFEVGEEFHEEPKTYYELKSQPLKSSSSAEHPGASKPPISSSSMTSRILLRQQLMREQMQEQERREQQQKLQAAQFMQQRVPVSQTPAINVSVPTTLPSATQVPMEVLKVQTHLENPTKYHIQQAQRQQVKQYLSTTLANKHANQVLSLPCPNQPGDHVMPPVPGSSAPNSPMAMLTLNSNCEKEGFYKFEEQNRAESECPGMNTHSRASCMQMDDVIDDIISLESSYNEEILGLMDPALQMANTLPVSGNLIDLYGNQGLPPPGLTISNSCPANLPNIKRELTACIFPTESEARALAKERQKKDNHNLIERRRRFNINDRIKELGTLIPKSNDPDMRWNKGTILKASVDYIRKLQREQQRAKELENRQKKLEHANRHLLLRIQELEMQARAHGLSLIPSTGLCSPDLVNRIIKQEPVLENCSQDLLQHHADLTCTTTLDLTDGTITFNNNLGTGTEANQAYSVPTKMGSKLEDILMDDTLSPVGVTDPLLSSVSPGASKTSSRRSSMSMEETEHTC
MITF confirm = human MITF inhibition, confirmation; inhibition, % at 2.6 µM; AlphaScreen MITF homodimerization, biotin/His-MITF beads; AID 1259372; shares compounds with MITF primary; hit rate 16% among 4,700;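 active means inhibition above a cutoff derived from the DMSO control wells, cut at about 28% in these data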;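 further: inhibitors lower the bead chemiluminescence by keeping MITF from dimerizing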
AlphaScreen DR = optically interferes with AlphaScreen signal in dose response; shares compounds with MITF primary; AlphaScreen optical interference counterscreen, cell-free; IC50, µM; hit rate 6% among 480; AID 1259373; call rule not given here
AS interf ctr = counter-screen: compounds optically interfering with AlphaScreen; LysRS AlphaScreen counterscreen, signal interference, triplicate; hit rate 7.6% among 4,700; inhibition, % at 2.6 µM; shares compounds with MITF primary; AID 1259376;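 active means inhibition above a cutoff derived from the DMSO control wells, cut at about 30% in these data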
Numbers stand for hits; . = inactive; / = no result shown.

SMILES	FBW7 act	TEAD-YAP block	GPR151 activ	MITF primary	MITF confirm	AS interf ctr	others
N#C/C(=C\c1c[nH]c2ccccc12)C(=O)N1CCc2ccccc2C1	.	.	.	.	/	/
CCCCOC(=O)c1ccc(NC(=O)c2cc(-c3ccc(Br)cc3)nc3ccccc23)cc1	.	.	.	56.9	.	.
COc1cc([N+](=O)[O-])cc(CN2CCN(c3ccccc3)CC2)c1O	.	.	.	.	/	/
Clc1cccc(CN2CCN(C3CCCCC3)CC2)c1	.	.	.	74.1	.	.
O=C(Nc1ccc(-c2nnc3n2CCCCC3)cc1)c1ccc2[nH]c(=O)c(=O)[nH]c2c1	.	.	.	.	/	/
O=C(CNCCCN1CCOCC1)Nc1ccc(C(=O)N2CCCCC2)cc1	.	.	.	85.2	.	.
CC(Cc1ccc2c(c1)OCO2)c1nc2cnccn2c1NCC1CCCO1 (centres undefined)	.	.	.	.	/	/
Clc1cc(Br)ccc1OCCOCCn1ccnc1	.	.	.	.	/	/
Cc1ccc(CN2CCCC(C(=O)N3CCCCCC3)C2)cc1 (centres undefined)	.	.	.	64.0	.	.
COCCNC(=O)C(=O)NCc1ccco1	.	.	.	.	/	/
COc1ccc(CN2CCN(Cc3ccncc3)CC2)cc1OCc1ccccc1	.	.	.	63	.	.
CC1CCN(S(=O)(=O)c2ccc(F)c(C(=O)Nc3ccccc3Cl)c2)CC1	.	.	.	.	/	/
Nc1nn(Cc2ccccc2)c(N)c1[N+](=O)[O-]	.	.	.	.	/	/
O=C(Nc1ccc(F)cc1)c1ccc(C(F)(F)F)cc1	.	.	.	.	/	/
COC(=O)c1sc2cc([N+](=O)[O-])cc(Sc3ccccc3)c2c1N	.	.	.	.	/	/
O=C(CN1CCCCCC1)NC(c1ccccc1)c1ccccc1	.	.	.	54.2	.	.
O=c1[nH]c2nonc2nc1Nc1ccc(Cl)cc1	.	.	.	.	/	/
C[C@H]1C(=O)N2CCN(C(=O)NCc3ccccc3)C[C@@H]2C(=O)N1C	.	.	.	76.0	73.0	.	AlphaScreen DR=.
COc1ccc(/C=C2\N=C(c3ccc4c(c3)OCO4)OC2=O)cc1Cl	.	.	.	69	74	.	AlphaScreen DR=.
CCOc1ccccc1NC(=O)c1c(NCc2ccc(OC)c(OC)c2OC)sc2c1CCC2	.	.	.	.	/	/
O=C(CN1CCN(C(=O)CSc2ccc(F)cc2)CC1)c1cccs1	.	.	.	79.7	.	.
CCCN(CCC)S(=O)(=O)c1ccc(OCC)c2ccccc12	.	.	.	65	.	.
CCc1cc2c(cc3c(=O)n(CC(=O)N(CC)Cc4ccccc4)ncn32)s1	.	.	.	71	.	.
CC(=O)N/N=C(\C)CC(=O)Nc1ccc2c(c1)OCCO2	.	.	.	.	/	/
COc1cc2c(cc1OC)CN(CC(O)c1ccccc1)CC2 (centres undefined)	.	.	.	50.6	.	.
SMILES	FBW7 act	TEAD-YAP block	GPR151 activ	MITF primary	MITF confirm	AS interf ctr	others
Cc1ccc(OCC(=O)Nc2cccc(NC(=O)c3cccs3)c2)cc1	.	.	.	.	/	/
Cc1[nH]c2ccccc2c1C(Nc1nccs1)c1ccc(F)cc1 (centres undefined)	.	.	.	.	/	/
CS(=O)(=O)Nc1ccc(C(=O)CCl)cc1	.	.	.	.	/	/
O=C(O)c1cc(NN=C2CCCC2)ccc1Cl	.	.	.	72	73	.	AlphaScreen DR=.
C[n+]1cc(C(N)=O)ccc1/C=N/O	.	.	.	.	/	/
CC1(C)CC(Nc2nc3nonc3nc2N2CCOCC2)CCO1 (centres undefined)	.	.	.	.	/	/
CCc1nn(CC2CC2)c(=O)c2cc3oc(C)cc3n12	.	.	.	.	/	/
CCN(CC)c1ccc(NC(=O)C2Cc3ccccc3CN2S(=O)(=O)c2ccc(F)cc2)cc1 (centres undefined)	.	.	.	.	/	/
CCOc1ccc(/C=C2\NC(=S)N(C)C2=O)c(OCC)c1	.	.	.	.	/	/
CN1C(=O)CC(CC(=O)N2CCC(c3ccccc3)CC2)(c2ccccc2Cl)C1=O (centres undefined)	.	.	.	.	/	/
COc1ccc(OC)c(CN2CCN(Cc3ccc(SC)cc3)CC2)c1	.	.	.	76	.	.
CC(=O)c1ccc(NC(=O)CNCC(c2ccccc2)N(C)C)cc1 (centres undefined)	.	.	.	65.8	.	.
